These compounds were tested on IRAK1. Details: concentration: 1 μM, replicates: in singlicate; n = 1.
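Further: KINOMEscan kinase panel screen.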

Row | Compound | %Inh [%]
1 | COc1cc2ncn(-c3cc(OCc4ccncc4)c(C(N)=O)s3)c2cc1OC [GSK336313] | 8
2 | OCCCNc1nccc(-c2c(-c3cccc(C(F)(F)F)c3)nn3cc(C(F)(F)F)ccc23)n1 [GW630813] | 29
3 | Cc1ccc(Oc2ccc(Nc3ncnc4cc[nH]c34)cc2C)cn1 | 6
4 | COc1cc(Nc2nccc(N3CCC(NC(=O)C(C)c4ccc(Cl)cc4)C3)n2)cc(OC)c1OC (stereo not drawn) [GSK1379757] | 41
5 | Nc1nc(N)c2nc(-c3ccccc3)[nH]c2n1 [SKF-12778] | 34
6 | COc1cc(OC)cc(-c2cc3cnc(N)nc3nc2NC(=O)NC(C)(C)C)c1 | 0
7 | COc1cc2nccc(Nc3cccc(Oc4ccccc4)c3)c2cc1OC.Cl [GW284543] | 0
8 | CCn1c(-c2ccoc2)nc2cnccc21 [SB-733887] | 59
9 | CCn1c(-c2nonc2N)nc2ccccc21 [SB-693162/GW549034] | 0
10 | COC(=O)c1c(-c2ccccc2)c2cc(C)ccc2c(=O)n1Cc1ccccc1 | 21
11 | CCCNC(=O)Nc1ccc(Oc2ncnc3ccn(C)c23)cc1 | 16
12 | COc1ccc(-c2coc3ccc(-c4nnc(SCc5cccc(C#N)c5)o4)cc23)cc1 | 0
13 | CCC(=O)c1c(-c2ccccc2)c2cc(Cl)ccc2c(=O)n1Cc1cc(S(C)(=O)=O)n(CC(F)F)n1 | 26
14 | CN1C(=O)C(Nc2ccccc2)=C(c2ccccc2)C1=O [SB-300079] | 16
15 | Cc1ccccc1COc1cc(-n2cnc3cc(Cl)ccc32)sc1C(N)=O [GW813349] | 22
16 | COc1cc2ncn(-c3cc(OCCCc4ccccc4)c(C(N)=O)s3)c2cc1OC [GSK205189] | 0
17 | COc1cc2ncn(-c3cc(OCc4ccncc4Br)c(C(N)=O)s3)c2cc1OC [GW854278] | 3
18 | O=C1NC(=O)C(c2ccccc2)=C1Nc1cccc(O)c1 [SB-390534] | 0

Row | Compound | %Inh [%]
19 | Cc1cccc(-c2nc(Nc3ccc4c(cnn4C)c3)c3ccccc3n2)n1 [GW876731] | 0
20 | COc1ccc(CNC(=O)NC2CCN(c3ccnc(Nc4ccc(F)cc4)n3)C2)cc1 (stereo not drawn) [GSK1379706] | 45
21 | O=C(NCCNc1ccnc(Nc2ccc(F)cc2)n1)Nc1ccc2c(c1)OCO2 [GSK1379882] | 16
22 | CCS(=O)(=O)c1ccc(OC)c(Nc2ncc(-c3ccc(F)cc3)o2)c1.Cl [GW591947] | 0
23 | COC(=O)c1c(-c2ccccc2)c2cc(Br)ccc2c(=O)n1Cc1ccc(NC(=O)CCC(=O)O)cc1 | 8
24 | O=C(Nc1n[nH]c2cc(-c3ccccc3F)ccc12)C1CC1 [SB-733371] | 0
25 | Cc1nn2c(=O)cc(N3CCOCC3)nc2n1Cc1cccc(Cl)c1Cl [GSK2342769] | 75
26 | O=c1cc(N2CCOCC2)nc2n(Cc3ccc(F)c(Cl)c3)ccn12 [GSK2297099] | 10
27 | Cc1nnc(-c2ccc(C)c(-c3ccc(C(=O)O)cc3)c2)o1 [GW608005] | 0
28 | Cc1c(Cn2c(C)nn3c(=O)cc(N4CCO[C@H](C)C4)nc23)cccc1C(F)(F)F [GSK2373690] | 23
29 | Nc1ncnc2c1ncn2-c1cccc(F)c1 [SKF-97560] | 33
30 | Nc1ncnc2c1ncn2-c1ccc(Cl)cc1 [AH2635] | 17
31 | CC(C)(C)c1ccc(C(=O)Nc2cn3cc(-c4ccccc4)ccc3n2)cc1 | 17
32 | Nc1nc(-c2ccccc2F)c(-c2ccnc3ccccc23)s1 [GW560459] | 30
33 | CCC(=O)c1c(-c2ccccc2)c2cc(Cl)ccc2c(=O)n1Cc1cc(C(=O)NC2CC2)n(C)n1 | 21
34 | CCS(=O)c1ccc(-c2coc3ccc(-c4nnc(C)o4)cc23)cc1 (stereo not drawn) | 6
35 | COc1ccc(-c2cc3c(C)nc(N)nc3n([C@H]3CC[C@H](OCCO)CC3)c2=O)cn1 | 4
36 | O=C(Nc1ccc2c(c1)OCO2)NC1CCN(c2ccnc(NCc3ccc(F)cc3)n2)CC1 [GSK1379859] | 0

What follows are compounds tested on IRAK3. Details: concentration: 1 μM, replicates: in singlicate; n = 1.

Row | Compound | %Inh [%]
37 | COc1cc2ncn(-c3cc(OCc4ccncc4)c(C(N)=O)s3)c2cc1OC [GSK336313] | 0
38 | OCCCNc1nccc(-c2c(-c3cccc(C(F)(F)F)c3)nn3cc(C(F)(F)F)ccc23)n1 [GW630813] | 0
39 | Cc1ccc(Oc2ccc(Nc3ncnc4cc[nH]c34)cc2C)cn1 | 16
40 | COc1cc(Nc2nccc(N3CCC(NC(=O)C(C)c4ccc(Cl)cc4)C3)n2)cc(OC)c1OC (stereo not drawn) [GSK1379757] | 68
41 | Nc1nc(N)c2nc(-c3ccccc3)[nH]c2n1 [SKF-12778] | 0
42 | COc1cc(OC)cc(-c2cc3cnc(N)nc3nc2NC(=O)NC(C)(C)C)c1 | 0
43 | COc1cc2nccc(Nc3cccc(Oc4ccccc4)c3)c2cc1OC.Cl [GW284543] | 2
44 | CCn1c(-c2ccoc2)nc2cnccc21 [SB-733887] | 0
45 | CCn1c(-c2nonc2N)nc2ccccc21 [SB-693162/GW549034] | 0
46 | COC(=O)c1c(-c2ccccc2)c2cc(C)ccc2c(=O)n1Cc1ccccc1 | 0
47 | CCCNC(=O)Nc1ccc(Oc2ncnc3ccn(C)c23)cc1 | 0
48 | COc1ccc(-c2coc3ccc(-c4nnc(SCc5cccc(C#N)c5)o4)cc23)cc1 | 0
49 | CCC(=O)c1c(-c2ccccc2)c2cc(Cl)ccc2c(=O)n1Cc1cc(S(C)(=O)=O)n(CC(F)F)n1 | 0
50 | CN1C(=O)C(Nc2ccccc2)=C(c2ccccc2)C1=O [SB-300079] | 0
51 | Cc1ccccc1COc1cc(-n2cnc3cc(Cl)ccc32)sc1C(N)=O [GW813349] | 3
52 | COc1cc2ncn(-c3cc(OCCCc4ccccc4)c(C(N)=O)s3)c2cc1OC [GSK205189] | 7
53 | COc1cc2ncn(-c3cc(OCc4ccncc4Br)c(C(N)=O)s3)c2cc1OC [GW854278] | 27
54 | O=C1NC(=O)C(c2ccccc2)=C1Nc1cccc(O)c1 [SB-390534] | 0

Row | Compound | %Inh [%]
55 | Cc1cccc(-c2nc(Nc3ccc4c(cnn4C)c3)c3ccccc3n2)n1 [GW876731] | 0
56 | COc1ccc(CNC(=O)NC2CCN(c3ccnc(Nc4ccc(F)cc4)n3)C2)cc1 (stereo not drawn) [GSK1379706] | 0
57 | O=C(NCCNc1ccnc(Nc2ccc(F)cc2)n1)Nc1ccc2c(c1)OCO2 [GSK1379882] | 7
58 | CCS(=O)(=O)c1ccc(OC)c(Nc2ncc(-c3ccc(F)cc3)o2)c1.Cl [GW591947] | 0
59 | COC(=O)c1c(-c2ccccc2)c2cc(Br)ccc2c(=O)n1Cc1ccc(NC(=O)CCC(=O)O)cc1 | 25
60 | O=C(Nc1n[nH]c2cc(-c3ccccc3F)ccc12)C1CC1 [SB-733371] | 0
61 | Cc1nn2c(=O)cc(N3CCOCC3)nc2n1Cc1cccc(Cl)c1Cl [GSK2342769] | 16
62 | O=c1cc(N2CCOCC2)nc2n(Cc3ccc(F)c(Cl)c3)ccn12 [GSK2297099] | 0
63 | Cc1nnc(-c2ccc(C)c(-c3ccc(C(=O)O)cc3)c2)o1 [GW608005] | 0
64 | Cc1c(Cn2c(C)nn3c(=O)cc(N4CCO[C@H](C)C4)nc23)cccc1C(F)(F)F [GSK2373690] | 14
65 | Nc1ncnc2c1ncn2-c1cccc(F)c1 [SKF-97560] | 0
66 | Nc1ncnc2c1ncn2-c1ccc(Cl)cc1 [AH2635] | 0
67 | CC(C)(C)c1ccc(C(=O)Nc2cn3cc(-c4ccccc4)ccc3n2)cc1 | 12
68 | Nc1nc(-c2ccccc2F)c(-c2ccnc3ccccc23)s1 [GW560459] | 17
69 | CCC(=O)c1c(-c2ccccc2)c2cc(Cl)ccc2c(=O)n1Cc1cc(C(=O)NC2CC2)n(C)n1 | 0
70 | CCS(=O)c1ccc(-c2coc3ccc(-c4nnc(C)o4)cc23)cc1 (stereo not drawn) | 0
71 | COc1ccc(-c2cc3c(C)nc(N)nc3n([C@H]3CC[C@H](OCCO)CC3)c2=O)cn1 | 19
72 | O=C(Nc1ccc2c(c1)OCO2)NC1CCN(c2ccnc(NCc3ccc(F)cc3)n2)CC1 [GSK1379859] | 0

Source: paper PMC5540273 (PLoS ONE, 2017)
